Among the data in ChEMBL document CHEMBL4513146, “CO-ADD screening of Karazin Kharkiv National University (Ukraine) compounds” are Inhibition values, retold here.

Measured potencies and affinities stand elsewhere.

Test [1] concerns Klebsiella pneumoniae. Particulars: Concentration 32 ug.mL-1;; ASSAY_TEST Inhibition of Bacterial Growth; detection method Absorption (OD600); MEDIA CAMHB; plate type 384well; NBS; CORNING #3640; time 18 hr.
Test [2] has as its system Candida albicans. Particulars: Concentration 32 ug.mL-1; ASSAY_TEST Inhibition of Fungal Growth; detection method Absorption (OD530).
The test system of test [3] is Cryptococcus neoformans. Particulars: Concentration 32 ug.mL-1; ASSAY_TEST Inhibition of Fungal Growth; detection method Resazurin; Absorption (OD600-OD570); plate type 384well; NBS; CORNING #3640.

In the case of `O=C(CSc1nnc2c(=O)n(-c3ccccc3)ccn12)N1CCN(c2ccc(F)cc2)CC1`, the Inhibition in test [1] is recorded as 13.33%; in test [2] it was -0.45%; in test [3], -26.48%.
With `O=C(CSc1nnc2c(=O)n(-c3ccccc3)ccn12)Nc1ccc2c(c1)OCCO2`, the Inhibition in test [1] was 7.64%; in test [2], 0.98%; in test [3], -23.79%.
Taken in the same sequence, the figures for `O=C(Cn1nc2c3c4c(sc3ncn2c1=O)CCCC4)NCc1ccc(F)cc1` were 9.92%, 15.82% and -14.13%.
`O=C(Cn1nc2n(Cc3ccccc3)c(=O)c3ccccc3n2c1=O)Nc1ccc2c(c1)OCO2`: the Inhibition is given as 2.83% in test [1], 0.36% in test [2] and -11.06% in test [3].
Consider `O=C(Cn1nc2nc(Nc3ccc(F)cc3)ccn2c1=O)N1CCOCC1`, for which the Inhibition is reported as 14.5% in test [1], 2.63% in test [2] and -13.19% in test [3].
In the case of `CCOc1ccc(C(=O)CSc2nnc3c(=O)n(-c4ccc(Br)cc4)ccn23)cc1`, the Inhibition is 15.85% in test [1], 8.18% in test [2] and -11.96% in test [3].
As to `COc1cccc(-n2ccn3c(SCc4cc(C)ccc4C)nnc3c2=O)c1`, the Inhibition in test [1] is 8.78%; in test [2] it was 2.61%; in test [3], -5.92%.
Consider `COc1cc(NC(=O)Cn2nc3ccc(-c4ccc(C)c(C)c4)nn3c2=O)cc(OC)c1`, for which the Inhibition is on record as 2.14% in test [1], 14.91% in test [2] and -15.3% in test [3].
On to `Cc1nnc2ccc(S(=O)(=O)N(CC(=O)OC(C)(C)C)c3ccc4c(c3)OCO4)cn12`, for which the Inhibition in test [1] is given as 6.34%; in test [2], 5.98%; in test [3], -4.94%.
The matching figures for `CCc1nnc2c(SCC(=O)Nc3ccccc3Br)nc3ccccc3n12`: 11.72%, 2.39% and -22.99%.
The matching figures for `COc1ccc(NC(=O)Cn2c(=O)c3nnc(C(C)C)n3c3ccccc32)cc1Cl`: 7.18%, 3.46% and -13.11%.
On to `Cc1ccc(-c2cc3c4nnc(CCC(=O)NCCCc5ccccc5)n4ccn3n2)cc1C`, for which the Inhibition in test [1] is 12.56%; in test [2] it was -0.09%; in test [3], -29.9%.
Turning to `Cc1ccc(NC(=O)CSc2nc3ccccc3n3c(C)nnc23)cc1C`, the Inhibition is on record as -6.18% in test [1], 44.31% in test [2] and -14.42% in test [3].
`Cc1cccc(C)c1NC(=O)Cn1c(=O)c2nnc(C(C)C)n2c2ccccc21`: the values for the Inhibition in test [1], in test [2] and in test [3] were 1.46%, 4.52% and -19.69%, respectively.
On to `CC(C)c1nnc2c(=O)n(CC(=O)Nc3cccc(F)c3)c3ccccc3n12`, for which the Inhibition is recorded as 24.07% in test [1], 3.13% in test [2] and -19.58% in test [3].
The matching figures for `N#CCn1nc2n(Cc3ccccc3)c(=O)c3ccc(C(=O)NC4CCCCC4)cc3n2c1=O`: 4.19%, 1.65% and -13.83%.
As for `CCc1nnc2c(S(=O)(=O)N(Cc3ccccc3F)c3ccc(F)cc3)cccn12`, the Inhibition in test [1] is 2.68%; in test [2] it was 1.99%; in test [3], -5.43%.
Turning to `CCCn1c(=O)c2sccc2n2c(=O)n(CC(=O)c3cccc(OC)c3)nc12`, the Inhibition in test [1] is 7.12%; in test [2], 6.53%; in test [3], -27.27%.
On to `CCOc1ccc(C(=O)Cn2nc3n(CCC(C)C)c(=O)c4sccc4n3c2=O)cc1`, for which the Inhibition is 4.69% in test [1], 2.69% in test [2] and -12.75% in test [3].
Taken in the same sequence, the figures for `COc1cccc(Sc2nc3ccccc3n3c(=O)n(CC(=O)Nc4ccc(Cl)cc4)nc23)c1` were 2.35%, 36.59% and -25.56%.
`CC(C)c1ccc(N(Cc2cccc(Cl)c2)S(=O)(=O)c2cccn3cnnc23)cc1`: the Inhibition is -3.32% in test [1], 3.48% in test [2] and -7.96% in test [3].
Taken in the same sequence, the figures for `CCOc1ccc(-n2ccn3c(SCC(=O)Nc4ccc5c(c4)OCCO5)nnc3c2=O)cc1` were 3.14%, 6.39% and -10.75%.

In general, Inhibition refers to the change of the read-out against control, counted positive when it falls.
